Experimental data: PubChem BioAssay (NCATS)
Results filed as inconclusive are left out. A call without a number means that no potency is given here. Activity calls are given as the source filed them. The call rests on the fitted dose curve; in most records, active means well fitted inhibition curve with a large enough effect; inconclusive means small, poorly fitted or top-dose-only effect, or effect the other way; inactive means flat fitted curve, though single readings scatter.

Target: ATP-dependent 6-phosphofructokinase (Trypanosoma brucei brucei) (UniProt O15648)
Sequence (O15648 whole entry, looked up): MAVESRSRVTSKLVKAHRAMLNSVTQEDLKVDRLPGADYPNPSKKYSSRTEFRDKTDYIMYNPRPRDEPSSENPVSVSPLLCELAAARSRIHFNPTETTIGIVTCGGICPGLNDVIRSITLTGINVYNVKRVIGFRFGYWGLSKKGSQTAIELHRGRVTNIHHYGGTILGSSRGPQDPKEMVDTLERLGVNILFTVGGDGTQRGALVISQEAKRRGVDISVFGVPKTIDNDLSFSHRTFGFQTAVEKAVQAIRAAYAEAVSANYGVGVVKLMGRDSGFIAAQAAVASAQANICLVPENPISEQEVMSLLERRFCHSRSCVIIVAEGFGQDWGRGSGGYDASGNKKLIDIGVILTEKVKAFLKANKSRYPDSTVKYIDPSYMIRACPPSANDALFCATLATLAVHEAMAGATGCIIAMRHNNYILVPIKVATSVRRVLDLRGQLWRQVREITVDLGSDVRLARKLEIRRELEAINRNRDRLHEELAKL
Experiment: qHTS Assay to Find Inhibitors of T. brucei phosphofructokinase: hit validation (AID 492961)
Settings: T. brucei PFK, ADP-Glo luminescence; series mostly up to 51.4 µM
Procedure, shortened: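 Luminescence from ADP-Glo reports ADP generated as T. brucei PFK (1.25 nM) phosphorylates 0.5 mM fructose-6-phosphate using 0.1 mM ATP. Reactions ran 45 min at room temperature, pH 8.0.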

Row | Structure (SMILES) | Potency
1 | CC(C)(C)NC[C@H](O)COc1cccc2c1CCCC2=O | inactive
2 | CC(C)Cc1ccc(CC(=O)O)cc1 | inactive
3 | CCCCCCCCCCCCCC[N+](C)(C)Cc1ccccc1 | inactive
4 | CCN(CC)CCOc1ccccc1C(=O)CCc1ccccc1 | inactive
5 | c1ccc(-c2nc[nH]c2-c2ccccc2)cc1 | inactive
6 | c1ccc(CC2=NCCN2)cc1 | inactive
7 | CC(=O)Oc1ccc(C)cc1 | inactive
8 | CC(=O)NO | inactive
9 | CC(=O)Nc1ccc(S(=O)(=O)Nc2ccc([N+](=O)[O-])cc2)cc1 | inactive
10 | CC(=O)Nc1ncc([N+](=O)[O-])s1 | inactive
11 | Cc1cc(NS(=O)(=O)c2ccc(N)cc2)nc(C)n1 | inactive
12 | C[N+]1(C)CCC(=C(c2ccccc2)c2ccccc2)CC1 | inactive
13 | CCCCCCCCOc1ccc(C(=O)c2ccccc2)c(O)c1 | inactive
14 | COc1ccc(/C=N/NC(=O)c2ccncc2)cc1OC | inactive
15 | CC[C@H](c1ccc(O)cc1)[C@@H](CC)c1ccc(O)cc1 | inactive
16 | CCCN(CCc1cccs1)[C@H]1CCc2c(O)cccc2C1 | inactive
17 | CCCCc1cc2ccccc2c(OCCN(C)C)n1 | inactive
18 | Cl/C(=C\n1cncn1)c1ccc(Cl)cc1Cl | inactive

Row | Structure (SMILES) | Potency
19 | Oc1c(Cl)cc(Cl)c(Cl)c1Cc1c(O)c(Cl)cc(Cl)c1Cl | inactive
20 | CCOC(=O)c1ccc(N)cc1 | inactive
21 | COc1cc(C(=O)NCc2ccc(OCCN(C)C)cc2)cc(OC)c1OC | inactive
22 | CCOc1ccccc1C(N)=O | inactive
23 | C/C=C/C=N/NC(=O)c1ccncc1 | inactive
24 | COc1cc(C(=S)N2CCOCC2)ccc1O | inactive
25 | OCc1ccccn1 | inactive
26 | Cc1ccc(-c2ncc(Cl)cc2-c2ccc(S(C)(=O)=O)cc2)cn1 | inactive
27 | CCCCCCCC/C=C\CCCCCCCCN | inactive
28 | COc1cc(NS(=O)(=O)c2ccc(N)cc2)ncn1 | inactive
29 | Cc1cc(CC(=O)O)c(C)n1-c1ccc(Cl)cc1 | inactive
30 | CC(=O)N[C@@H](CCC(=O)O)C(=O)O | inactive
31 | CN1CCN(C2=Nc3cc(F)ccc3Cc3ccccc32)CC1 | inactive
32 | O=C(c1ccc(F)cc1)C1CCN(CCn2c(=S)[nH]c3ccccc3c2=O)CC1 | inactive
33 | CC(=O)Nc1ccc(OC(=O)c2ccccc2OC(C)=O)cc1 | inactive
34 | Cc1ccccc1OCC(O)CO (stereo unspecified) | inactive
35 | CCCCC(CC)COC(=O)/C=C/c1ccc(OC)cc1 (stereo unspecified) | inactive
36 | O[C@@H](c1cc(C(F)(F)F)nc2c(C(F)(F)F)cccc12)[C@H]1CCCCN1 | inactive
